This passage reports composite z-score, z-score and composite Z-score results from PubChem BioAssay.

In test [1] the test system is Human papillomavirus type 1a protein E7 (residues 44-93). Kind of test: HPV1a E7 fragment binders on microarrays, primary screen, biochemical, small-molecule microarray, residues 44-93, 635 nm fluorescence (AID 1108).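 Further: E7 fragment applied at 1 µg/mL in TBST for 1 h at 4 C; score combines spot fluorescence with its signal to noise ratio.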 Conditions: small-molecule microarray binding, fluorescence 635 nm; higher = more signal.
Test [2] can be described thus: modulators of HCV replicon luciferase signal, primary screen, HCV replication inhibitor project, Huh7 cells, luciferase reporter (AID 1109).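 Further: huh7 hepatoma cells harbouring a luciferase neomycin HCV replicon reporter; luciferase luminescence as measure of HCV replicon replication; test concentration not given here.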 The settings on record: 48 h, higher = more signal. In general terms: In antiviral work, replicon cells carry a viral genome segment that copies itself.
Test [3] has as its target Left-right determination factor 2 (Homo sapiens) (UniProt O00292). Description: LEFTY2 binders on small-molecule microarrays, primary screen, biochemical, small-molecule microarray, 635 nm fluorescence scan (AID 1110). The settings on record: LEFTY2 binding, higher = more signal.
The target in test [4] is Calmodulin-1 (Homo sapiens) (UniProt P0DP23). Kind of test: CALM1 binders on microarrays, EGTA buffer, profiling panel, biochemical, small-molecule microarray, Cy5-labelled CALM1 (AID 1111).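 Further: labelled calmodulin applied in Tris saline Tween buffer holding calcium plus EGTA and DTT.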 Conditions: Cy5-CALM1 binding fluorescence, higher = more signal.
Test [5] has the same target. Description: calcium-bound CALM1 binders on microarrays, profiling panel, artefact control for SMM control-protein annotation, biochemical, small-molecule microarray, Cy5-labelled CALM1, plus calcium (AID 1112).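 Further: score merges spot fluorescence with signal to noise from triplicate slides.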 Conditions: Cy5-CALM1 binding fluorescence, higher = more signal.
Test [6] in a line: small-molecule microarray binders of probe aWnt5a, primary screen, biochemical, biotinylated probe, 635/667 nm fluorescence (AID 1113).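 Further: score merges 667 nm fluorescence intensity with signal-to-noise per printed feature.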 Conditions: higher = more signal.
Test [7] is described as follows: small-molecule microarray binders of probe aShh, primary screen, biochemical, biotinylated probe, 635/667 nm fluorescence (AID 1114).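 Further: probe is biotin-labelled aShh protein from a stem cell growth factor screen; measures binding of labelled protein to compounds printed on the slide; score merges feature fluorescence at 667 nm with signal-to-noise.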 The settings on record: higher = more signal.
The nature of test [8]: small-molecule microarray binders of probe aNog, primary screen, biochemical, biotinylated probe, 635/667 nm fluorescence (AID 1115).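 Further: probe is biotinylated aNog protein used at 0.15 µg/mL for 1 h at 4 C; z-score combines 667 nm fluorescence of each spot with its signal to noise.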 The settings on record: higher = more signal.
Test [9] has as its target Torsin-1A-interacting protein 1 (Homo sapiens) (UniProt Q5JTV8). Kind of test: LAP1 binders from COS7 cell lysate, primary screen, small-molecule microarray, 635/667 nm fluorescence (AID 1116). Conditions: COS7-hLAP1 lysate binding, 635 nm fluorescence, higher = more signal.
Test [10] addresses Alpha-bungarotoxin (Bungarus multicinctus) (UniProt P60615). Kind of test: alpha-bungarotoxin binders on microarray, profiling panel, artefact control for SMM control protein annotation, biochemical, small-molecule microarray, Alexa647 label, 635/667 nm fluorescence (AID 1117). Conditions: alpha-BTX-A647 binding fluorescence, higher = more signal.
In the next test the target is Albumin (Bos taurus) (UniProt P02769). Description: bovine serum albumin binders on microarray, profiling panel, artefact control for SMM control protein annotation, biochemical, small-molecule microarray, Alexa647 label, 635/667 nm fluorescence (AID 1118).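 Further: score merges 667 nm emission intensity and signal-to-noise per printed compound spot.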 Conditions: BSA-A647 binding, fluorescence 635 nm, higher = more signal.
Test [11] in a line: small-molecule microarray binders of probe aXIP, primary screen, biochemical, NeuroSMM set, 635/667 nm fluorescence (AID 1119).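 Further: probe is the protein aXip251-270 applied at 1 µg/mL to compound-printed slides; binding of probe to printed compounds measured as 667 nm fluorescence plus signal to noise.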 The settings on record: higher = more signal, called active from +8 up or from −8 down.
The nature of test [12]: small-molecule binders of probe aNOTCH3, primary screen, biochemical, small-molecule microarray, 635/667 nm fluorescence (AID 1120).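 Further: probe is a biotin-tagged antibody raised against NOTCH3 rather than NOTCH3 protein; score merges spot fluorescence near 667 nm with spot signal to noise.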 Conditions: higher = more signal.
Test [13] in a line: small-molecule binders of probe aNOTCH2, primary screen, biochemical, small-molecule microarray, 635/667 nm fluorescence (AID 1121).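 Further: score merges feature fluorescence read at 667 nm with its signal to noise.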 The settings on record: higher = more signal.
Test [14] concerns the target Carbonic anhydrase 2 (Homo sapiens) (UniProt P00918). Kind of test: CAII small-molecule binders, profiling panel, biochemical, small-molecule microarray, Alexa647-labelled CAII (AID 1122). Conditions: CAII-A647 binding fluorescence, higher = more signal.
The nature of test [15]: COS7 lysate on small-molecule microarray, probe aHis, 635 nm (AID 1123).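 Further: z-score combines 667nm fluorescence intensity with signal-to-noise per printed compound spot.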 Conditions: COS7 cell lysate, fluorescence, higher = more signal.
Test [16] in a line: compound binding in COS7 lysate, probe aLAP1, primary screen, cell lysate, small-molecule microarray (AID 1124).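 Further: lysate comes from COS7 cells expressing LAP1 and is applied at 0.3 µg/mL; score merges spot fluorescence near 667 nm with signal-to-noise over triplicate slides.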 The settings on record: probe aLAP1, fluorescence, higher = more signal.
Another test relates to Sam68 (KHDRBS1). Kind of test: Sam68 small-molecule binders, primary screen, biochemical, small-molecule microarray, 635 nm fluorescence (AID 1125).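 Further: score merges 667 nm channel intensity with signal to noise over triplicate slides.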 The settings on record: small-molecule microarray binding, higher = more signal.
Test [17] relates to Chordin-like protein 2 (CHRDL2). Description: CHRDL2 small-molecule binders, primary screen, biochemical, small-molecule microarray, 635 nm fluorescence (AID 1126).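 Further: printed compound slides probed with Chrdl2 protein at 4 µg/mL for 1 h at 4 C; score merges 667 nm emission intensity with signal to noise over three replicate slides.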 Conditions: small-molecule microarray binding, fluorescence 635 nm; higher = more signal.
For test [18], the target named is Concanavalin-A (Canavalia ensiformis) (UniProt P02866). Kind of test: ConA small-molecule binders, primary screen, artefact control for SMM control protein annotation, biochemical, small-molecule microarray, Alexa647 label, 635 nm (AID 1127).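 Further: z combines 667 nm emission intensity with signal-to-noise across three replicate slides.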 Conditions: ConA-A647 binding fluorescence, higher = more signal.

Calls of active or inactive are those of the source.

Chain of Concanavalin-A (Canavalia ensiformis) (P02866 whole entry, looked up): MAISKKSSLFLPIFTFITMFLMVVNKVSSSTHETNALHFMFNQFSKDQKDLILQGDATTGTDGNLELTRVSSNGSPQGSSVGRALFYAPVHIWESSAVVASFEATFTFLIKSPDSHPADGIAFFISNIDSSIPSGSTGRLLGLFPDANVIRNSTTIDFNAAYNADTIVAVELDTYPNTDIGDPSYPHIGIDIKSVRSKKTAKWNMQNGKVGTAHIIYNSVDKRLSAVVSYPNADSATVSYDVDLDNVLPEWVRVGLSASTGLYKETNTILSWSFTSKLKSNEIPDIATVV
Chain of Albumin (Bos taurus) (P02769 whole entry, looked up): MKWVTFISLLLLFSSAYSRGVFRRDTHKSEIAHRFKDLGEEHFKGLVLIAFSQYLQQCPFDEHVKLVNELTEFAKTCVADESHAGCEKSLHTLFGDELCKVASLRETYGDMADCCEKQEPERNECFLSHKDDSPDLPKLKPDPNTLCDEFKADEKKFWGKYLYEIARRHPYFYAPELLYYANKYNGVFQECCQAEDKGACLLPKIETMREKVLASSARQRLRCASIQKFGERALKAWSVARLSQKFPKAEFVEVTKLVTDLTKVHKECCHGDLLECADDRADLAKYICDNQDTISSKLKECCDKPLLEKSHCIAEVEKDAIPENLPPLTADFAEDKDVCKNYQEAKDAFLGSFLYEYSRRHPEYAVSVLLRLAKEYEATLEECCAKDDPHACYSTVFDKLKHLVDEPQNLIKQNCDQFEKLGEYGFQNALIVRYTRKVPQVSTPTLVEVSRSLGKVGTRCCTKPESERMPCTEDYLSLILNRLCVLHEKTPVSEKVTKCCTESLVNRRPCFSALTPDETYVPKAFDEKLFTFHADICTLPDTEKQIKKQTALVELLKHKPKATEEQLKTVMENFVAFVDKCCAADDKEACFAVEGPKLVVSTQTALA
Chain of Left-right determination factor 2 (Homo sapiens) (O00292 whole entry, looked up): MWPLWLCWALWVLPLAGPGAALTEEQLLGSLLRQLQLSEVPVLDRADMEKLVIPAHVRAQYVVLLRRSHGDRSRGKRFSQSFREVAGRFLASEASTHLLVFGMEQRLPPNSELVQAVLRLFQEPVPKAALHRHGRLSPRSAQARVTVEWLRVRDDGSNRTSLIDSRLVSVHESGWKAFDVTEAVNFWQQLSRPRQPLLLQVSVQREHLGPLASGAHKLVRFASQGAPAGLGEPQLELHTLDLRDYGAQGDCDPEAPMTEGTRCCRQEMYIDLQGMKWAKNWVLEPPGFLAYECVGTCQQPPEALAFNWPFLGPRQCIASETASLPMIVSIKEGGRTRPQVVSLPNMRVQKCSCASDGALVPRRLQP
Chain of Alpha-bungarotoxin (Bungarus multicinctus) (P60615 whole entry, looked up): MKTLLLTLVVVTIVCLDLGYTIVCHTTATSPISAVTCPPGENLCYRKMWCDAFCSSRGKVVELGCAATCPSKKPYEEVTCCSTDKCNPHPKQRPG
Chain of Torsin-1A-interacting protein 1 (Homo sapiens) (Q5JTV8 whole entry, looked up): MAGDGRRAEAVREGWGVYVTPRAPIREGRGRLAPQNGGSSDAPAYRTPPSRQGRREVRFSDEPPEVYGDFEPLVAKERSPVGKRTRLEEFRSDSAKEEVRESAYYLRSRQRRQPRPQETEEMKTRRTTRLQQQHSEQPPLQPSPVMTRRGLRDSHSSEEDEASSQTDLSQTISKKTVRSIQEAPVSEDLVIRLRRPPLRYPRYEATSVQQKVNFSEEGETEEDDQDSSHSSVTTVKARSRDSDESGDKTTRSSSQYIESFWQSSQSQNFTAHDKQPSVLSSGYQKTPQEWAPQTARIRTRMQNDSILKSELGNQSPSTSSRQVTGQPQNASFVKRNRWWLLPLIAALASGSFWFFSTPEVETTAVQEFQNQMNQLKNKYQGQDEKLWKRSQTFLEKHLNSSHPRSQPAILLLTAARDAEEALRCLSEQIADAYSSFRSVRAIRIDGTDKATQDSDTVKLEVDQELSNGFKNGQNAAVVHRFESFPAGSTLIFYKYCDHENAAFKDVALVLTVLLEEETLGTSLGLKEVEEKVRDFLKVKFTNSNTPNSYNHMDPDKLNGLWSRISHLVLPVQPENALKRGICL

Consider `COCCOC(=O)N1C(=O)[C@@]2(c3ccccc31)[C@H](c1ccccc1OCCO)N1[C@H](c3ccccc3)[C@H](c3ccccc3)OC(=O)[C@H]1[C@@H]2C(=O)N1CCc2cc(OC)c(OC)cc2C1`, for which the composite z-score is 0.825 in test [1]; 0.415 in [3]; 1.29 in test [4]; 0.0498 in test [5]; -0.0161 in test [6]; 0.399 in test [7]. The composite z-score in [8] was 0.194; in [9], 0.561; in test [10] it was 0.91; with Albumin (Bos taurus), -0.274; in [12], 0.0833; in test [13], -0.0176. Further, the composite z-score in test [14] was 0.335; in test [15], 0.51; in [16], 0.0553; in the test with Sam68 (KHDRBS1), 1.27; in test [17], 0.475; in test [18], 1.18. This molecule returned a z-score in [2] of -2.37. Also, the composite Z-score in test [11] is 0.511 (inactive).
Consider `COCCOC(=O)N1C(=O)[C@@]2(c3cc(C#CCNC(N)=O)ccc31)[C@H](c1ccc(OCCO)cc1)N1[C@H](c3ccccc3)[C@H](c3ccccc3)OC(=O)[C@H]1[C@@H]2C(=O)N1CCN(c2ncccn2)CC1`, for which the composite z-score is 1.23 in test [1]; 0.93 in [3]; 0.515 in test [4]; 0.53 in test [5]; 0.0657 in test [6]; -0.138 in [7]. Also, the composite z-score was -0.0724 in [8]; 0.895 in test [9]; 0.505 in [10]; 0.358 in the test with Albumin (Bos taurus); 0.31 in test [12]; 0.09 in [13]. Further, the composite z-score in test [14] worked out at 0.2; in test [15], 0.887; in test [16] it was 0.558; with Sam68 (KHDRBS1) it was 1.29; in test [17], 0.908; in [18], 1.11. Also, in [2], the z-score was -0.0743. In addition, the composite Z-score in test [11] is 0.764 (inactive).
As to `CO[C@H]1O[C@H](CO)[C@@H](OC(=O)Nc2cccc(F)c2)[C@H](OC(=O)Nc2ccc3c(c2)OCO3)[C@H]1OC(=O)Nc1ccc2c(c1)OCO2`, the composite z-score in test [1] was 1.12; in test [3] it was 0.0115; in test [4], 0.67; in test [5], -0.957; in [6], -0.0735; in [7], 0.0469. The composite z-score in [8] is 0.201; in test [9], 3.02; in [10] it was 0.972; in the test with Albumin (Bos taurus), 0.445; in [12], 0.0225; in [13] it was -0.0508. Besides, the composite z-score came to 0.728 in test [14]; 2.23 in test [15]; 0.315 in [16]; 1.3 in the test on Sam68 (KHDRBS1); 0.163 in test [17]; 0.731 in [18]. The z-score in test [2] was -1.37. Besides, the composite Z-score in test [11] is 0.859 (inactive).
As to `CCC[C@@H]1C[C@@]1(CCC)[C@@H](NC(=O)c1cccs1)c1ccc(Cl)cc1`, the composite z-score in test [1] was -0.364; in test [3], -2.42; in test [4] it was 0.883; in [5], 0.881; in test [6], 0.0529; in test [7], 0.29. Besides, the composite z-score is 1.39 in test [8]; -0.506 in test [9]; -0.0153 in test [10]; 0.259 with Albumin (Bos taurus); -0.102 in test [12]; -0.0617 in test [13]. Further, the composite z-score in test [14] is 0.247; in test [15], 0.855; in test [16], -0.199; in the test on Sam68 (KHDRBS1) it was -0.0604; in test [17] it was -0.693; in [18], -0.596. Further, the z-score in test [2] was -2.05. In [11], the composite Z-score is -0.222 (inactive).
`CCCC=C(CCC)[C@@H](NS(=O)(=O)c1ccccc1)c1ccc(C(F)(F)F)cc1`: the composite z-score in test [1] was 1.37; in test [3], 0.0643; in test [4], 1.73; in [5] it was 0.726; in test [6] it was 0.0495; in [7] it was 0.432. For the same molecule, the composite z-score was -0.475 in test [8]; 1.31 in test [9]; 1.28 in test [10]; 0.871 with Albumin (Bos taurus); 0.23 in [12]; 0.277 in [13]. The composite z-score in test [14] came to 0.578; in [15] it was 2.65; in [16], 0.17; in the test on Sam68 (KHDRBS1), 1.32; in [17], 0.24; in [18], 1.09. In addition, in [2], the z-score was -2.28. The composite Z-score in test [11] is 0.35 (inactive).
